Sampled rows, rich in hits. Any-hit rate of the full collection: about 9.5%.
SARS PLP yeast: inhibitors of SARS-CoV papain-like protease in yeast. S. cerevisiae expressing SARS-CoV PLpro, growth rescue. Potency, µM (series often up to 32.9 µM), without a hit: top-dose activity, positive = growth rescue, most hits filed as activators. 330,000 compounds, 0.19% hits. AID 485353; also: 0% is about no effect; nearly all actives have a fitted effect of over 55% in size
NS1 function inh: inhibitors of influenza NS1 protein function. Potency, µM (titrated, usually from 46.1 µM), without a hit: at the highest dose activity, positive = more growth. 270,000 compounds, 0.4% hits. AID 2326; also: actives are rising curves; nearly all actives have a fitted effect of over 50% in size
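A cell-based growth assay was used: compounds that relieve NS1-induced slow growth of budding yeast raise OD600. Assay medium was yeast nitrogen base with ammonium sulphate and -URA supplement, pH 6.0, with 2% galactose.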
Pf growth 96h: P. falciparum growth inhibition at 96 hours; P. falciparum luciferase reporter growth, 96 h; Potency, µM (top dose mostly 28.7 µM), inactives show at the highest dose activity change, negative = inhibition, actives largely listed as inhibitors; 320,000 compounds, 6.9% hits; AID 504834; active = well fitted inhibition curve with a large enough effect; inconclusive = small, poorly fitted or top-dose-only effect, or another doubt; inactive = no such curve, though single readings can be large or run the other way; also: % is scaled to controls: 0 for no effect and ±100 for the full control effect
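Two parasite generations (96 h, 37 C, 5% CO2) of compound exposure in infected erythrocytes (0.05% parasitemia, 2% hematocrit). Luciferase-reporter P. falciparum; decreased luminescence indicates inhibited growth, aimed at apicoplast-acting delayed death.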
RE007 growth inh: less growth of the S. pombe RE007 Vpr strain | S. pombe RE007 Vpr strain, BacTiter-Glo ATP luminescence, 24 h | Potency, µM (titrated, usually from 92.2 µM), for the others: at the top dose activity change, negative = less growth, usual class: inhibitors | 360,000 compounds, 0.21% hits; active = well fitted falling curve with a large enough effect; inconclusive = small, poorly fitted or top-dose-only effect; inactive = no such curve, though single readings can be large or run the other way; also: % is scaled to controls: 0 for no effect and ±100 for the full control effect; nearly all actives have a fitted effect of over 50% in size
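Fission yeast strain RE007, carrying one chromosomally integrated HIV-1 vpr copy, was seeded at OD 0.01 in PMG+AL medium with 23 nL pinned compound. After 24 h at 30 °C and 99% humidity, viability was read by BacTiter-Glo luminescence.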
Pf growth 48h: inhibits P. falciparum growth in the first generation, 48 h; P. falciparum luciferase growth in erythrocytes, 48 h; Potency, µM (titrated, usually from 28.7 µM), for inactives: top-dose activity change, negative = inhibition, actives largely listed as inhibitors; 310,000 compounds, 5.9% hits; active = well fitted inhibition curve with a large enough effect; inconclusive = small, poorly fitted or top-dose-only effect, or another doubt; inactive = no such curve, though single readings can be large or run the other way; also: % is scaled to controls: 0 for no effect and ±100 for the full control effect
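Luciferase-expressing parasites in RBCs, 2% Hct / 0.1% parasitemia final; RPMI 1640 + 0.5% Albumax; 37 C, 5% CO2, one generation; luminescence read-out, lower signal = inhibition.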
Starred values were filed as active, the others as inactive; ? = inconclusive; / = no result shown; [ ] = dose if it differs, or a comment. Unless noted, calls follow the shape of the full dose curve. Potency is read from the fitted curve at half-maximal effect.

SMILES	SARS PLP yeast	NS1 function inh	Pf growth 96h	RE007 growth inh	Pf growth 48h
CN(C)c1ccc(CNC(=O)CC[C@H]2O[C@@H](n3cnc4c(NC(=O)c5ccccc5)ncnc43)[C@H](O)[C@@H]2O)cc1	/	/	/	-6.8%	/
C[C@H](O)[C@@H]1C(=O)N2CCc3c([nH]c4ccccc34)[C@@H]2C[C@@H]1N(C)C(=O)c1cc(Cl)cc(Cl)c1	/	/	/	8.5%	/
NC(=O)c1ccc(NC(=O)COC(=O)CCN=C2NS(=O)(=O)c3ccccc32)cc1	5.7%	/	-20.4%	16.4%	-4.6%
Cc1ccsc1C(=O)N1CCCC(CO)(Cc2ccccc2F)C1 (stereo not given)	?	2.7%	-91.5%	-2.8%	37.2%
Cc1ccc(C(NC(=O)NC(C)c2ccccc2)C(Cl)(Cl)Cl)cc1F (stereo not given)	-28.4%	8.9%	?	-3.6%	4.15µM*
COCCNS(=O)(=O)c1cc(OC)ccc1OC	0.0%	4.6%	10.4%	-7.9%	8.8%[5.75 µM]
Cc1cccc(NC(=O)CCN2CCCC(C)C2)c1 (stereo not given)	-6.3%	6.2%	-6.9%	2.0%	24.4%
CC1CN(c2ccc([N+](=O)[O-])c(NCCOc3ccc(Cl)cc3)c2)CC(C)N1 (stereo not given)	5.1%	20.5%	223.2%	13.6%	?
Cc1ccc(-c2nc(NCCN(C)C)c3ccccc3n2)cc1	0.1%	-20.3%	-20.7%	-3.1%	?
O=C(O)[C@H]1O[C@H]1C(=O)O	/	1.4%	/	/	/
CCCCOC(=O)C1[C@H]2C(=O)N(Cc3cccs3)C[C@]23C=C[C@H]1O3 (stereo not given in full)	0.5%	9.3%	5.22µM*	0.4%	/
C[N+](C)(C)CCN1CCc2ccccc21	/	/	/	-15.1%	/
C/C(CC(=O)Nc1cccc(Br)c1)=N\NC(=O)c1ccc(O)cc1O	10.7%	1.0%	-16.5%	-1.8%	12.4%
NS(=O)(=O)c1ccc(N2N=C(c3ccccc3)CC2c2ccccc2)cc1 (stereo not given)	-3.1%	20.8%	9.28µM*	0.5%	-24.0%
CC(C)C(=O)N1CCC(CN=Cc2c(O)n(C3CCCCC3)c(=O)n(C3CCCCC3)c2=O)CC1	-9.4%	/	-19.3%	101.2%	1.47µM*
COc1ccc(CNC(=O)[C@H](CCSC)NC(=O)N2CCn3c2nc2ccccc23)cc1	5.2%	-22.9%	2.4%	16.5%	?
CC1CN(c2c(F)c(N)c3c(=O)c(C(=O)O)cn(C4CC4)c3c2F)CC(C)N1 (stereo not given)	/	/	4.78µM*	/	7.57µM*
CN(C)CCC=C1c2ccccc2CCc2ccccc21	-41.0%	-5.9%	?	10.3%[18.4 µM]	14.7µM*
Cc1oc2c(CN(C)C)c(O)ccc2c(=O)c1-c1cscn1	-1.2%	-1.8%	?	-3.3%	67.9%
COCCN(C(=O)C1CC(=O)N(Cc2ccccc2)C1)c1nc(-c2ccc([N+](=O)[O-])cc2)cs1 (stereo not given)	-2.1%	/	?	1.5%	13.1µM*
O=P(c1ccccc1)(c1ccccc1)c1nc(-c2ccc(Cl)cc2)oc1N1CCOCC1	3.2%	6.7%	0.7%	21.7%	10.4µM*
CCN(C(=O)CSc1nc2ccc([N+](=O)[O-])cc2s1)C1CCS(=O)(=O)C1 (stereo not given)	1.0%	/	11.7µM*	0.4%	?
O=C(O)[C@@H](O)[C@@H](O)C1[O][Sb][O][C@@H]1CO (stereo not given in full)	/	0.1%	/	/	/
CN(CC(=O)Nc1ccc(F)cc1)C(=O)CN1C(=O)NC2(CCCC2)C1=O	-2.8%	/	12.5%	-8.8%	5.6%
CN(C)CCCNc1c2c(nc3ccc(Cl)cc13)CCCC2	/	0.0%	/	/	/
N#Cc1ccc(C23CC4(C2)[C@H](CN(Cc2ccc(-c5ccccc5)cc2)[C@@H]4c2ccccc2)C3c2ccc(C(F)(F)F)cc2)cc1 (stereo not given in full)	1.0%	?	?	-15.0%	14.7µM*
CCC1(c2ccccc2)NC(=O)N(CC(=O)NNC(=O)c2ccc(F)cc2)C1=O (stereo not given)	-19.9%	/	39.3%	1.8%	13.8%
COc1cc(C(C[N+](=O)[O-])c2c(C)[nH]c3ccccc23)cc(OC)c1OC (stereo not given)	-1.4%	-11.4%	12.5%	-6.8%	13.1µM*

Bioassay records as filed in PubChem.
